Results published in PubChem BioAssay (Tox21).
Records with an inconclusive call do not appear. Activity calls are given as the source filed them. Unless noted, calls follow the shape of the dose curve; as a rule, active = well fitted curve in the direction sought with a large enough effect in the repeat runs; inconclusive = weak or mixed curves; inactive = no such curve, though single readings can be large; an effect the other way counts as inactive or inconclusive.

Tests used:
[1] = A CellTox Green Cytotoxicity Assay to monitor cytotoxicity in HEK293 cells - 32 hour (AID 1224881); also: nearly all actives have a fitted effect of over 40% in size
Outline: (§1)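 Fluorescence from a DNA-binding dye excluded by viable cells was measured repeatedly in the same HEK293 wells (600 cells/well) during continuous compound exposure at 37 C. Each assay gives one read point: 0, 8, 16, 24, 32 or 40 h.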

[2] = A CellTox Green Cytotoxicity Assay to monitor cytotoxicity in HepG2 cells - 0 hour (AID 1224882); also: nearly all actives have a fitted effect of over 35% in size
Outline: (§2)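 Real-time cytotoxicity: fluorescence of a cell-impermeant cyanine dye binding DNA of dead HepG2 cells, measured repeatedly (0–40 h) during compound exposure at 37 C. Cells seeded 600/well with reagent, dosed after 5 h.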

[3] = A CellTox Green Cytotoxicity Assay to monitor cytotoxicity in HepG2 cells - 32 hour (AID 1224883); also: nearly all actives have a fitted effect of over 50% in size
Outline: as §2

[4] = A CellTox Green Cytotoxicity Assay to monitor cytotoxicity in HEK293 cells - 8 hour (AID 1224884); also: nearly all actives have a fitted effect of over 35% in size
Outline: as §1

[5] = qHTS RealTime-Glo MT Cell Viability Assay in HepG2 cells - 16 hour (AID 1224885); also: nearly all actives have a fitted effect of over 50% in size
Outline: (§3)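 Luminescence read-out: viable HepG2 cells reduce a prosubstrate to a NanoLuc substrate, giving a signal proportional to live cell number. Reads taken at 0, 8, 16, 24, 32 and 40 h of compound exposure at 37 C.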

[6] = qHTS RealTime-Glo MT Cell Viability Assay in HEK293 cells - 24 hour (AID 1224886); also: nearly all actives have a fitted effect of over 50% in size; also: potency is read from the fitted curve at half-maximal effect
Outline: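 Nonlytic real-time viability readout: viable cells convert prosubstrate to NanoLuc substrate, giving luminescence proportional to live cell number. HEK293, 600 cells/well, compound added after 5 h, continuous culture at 37 C.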

[7] = qHTS RealTime-Glo MT Cell Viability Assay in HEK293 cells - 8 hour (AID 1224887); also: nearly all actives have a fitted effect of over 50% in size; also: potency is read from the fitted curve at half-maximal effect
Outline: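 Luminescence, which tracks viable cell number through reduction of the prosubstrate to a NanoLuc substrate, was read over continuous 37 C culture. Cells (600/well) were premixed with reagent and rested 5 h before 23 nL of compound in DMSO was pinned.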

[8] = A CellTox Green Cytotoxicity Assay to monitor cytotoxicity in HEK293 cells - 16 hour (AID 1224888); also: nearly all actives have a fitted effect of over 35% in size
Outline: as §1

[9] = qHTS RealTime-Glo MT Cell Viability Assay in HepG2 cells - 0 hour (AID 1224889); also: nearly all actives have a fitted effect of over 50% in size
Outline: as §3

[10] = A CellTox Green Cytotoxicity Assay to monitor cytotoxicity in HepG2 cells - 8 hour (AID 1224890); also: nearly all actives have a fitted effect of over 45% in size
Outline: as §2

[11] = qHTS assay to identify small molecule antagonists of the estrogen receptor alpha (ER-alpha) signaling pathway using the BG1 cell line in the presence of 0.1 nM 17-beta-estradiol - cell viability counter screen (AID 1259241); also: nearly all actives have a fitted effect of over 40% in size
Outline: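 The cell line endogenously expresses full-length ER-alpha and carries four EREs driving luciferase. Cells are cultured 5 days hormone-free, treated 22 hr with compounds and 0.1 nM estradiol, then viability is read by fluorescence.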

[12] = qHTS assay to identify small molecule antagonists of the androgen receptor (AR) signaling pathway using the MDA cell line in the presence of 0.5 nM R1881 - cell viability counter screen (AID 1259242); also: nearly all actives have a fitted effect of over 45% in size
Outline: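 Live-cell protease activity was measured by CellTiter-Fluor fluorescence after 30 min. Before that, MDA-kb2 MMTV-luciferase cells had 16 hr at 37C without CO2, exposed to test compounds and 0.5 nM R1881 final.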

[13] = biological target: Androgen receptor (Homo sapiens) (UniProt P10275); assay: qHTS assay to identify small molecule antagonists of the androgen receptor (AR) signaling pathway using the MDA cell line in the presence of 0.5 nM R1881 (AID 1259243); also: nearly all actives have a fitted effect of over 50% in size; also: potency is read from the fitted curve at half-maximal effect
Outline: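 Luminescent reporter readout (ONE-Glo, 30 min, room temperature) after 16 hr co-treatment of MDA-kb2 cells with test compounds and 0.5 nM R1881 final, at 37C without CO2. The MMTV-driven luciferase responds to both AR and GR.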

[14] = biological target: Estrogen receptor (Homo sapiens) (UniProt P03372); assay: qHTS assay to identify small molecule antagonists of the estrogen receptor alpha (ER-alpha) signaling pathway using the BG1 cell line in the presence of 0.1 nM 17-beta-estradiol (AID 1259244); also: nearly all actives have a fitted effect of over 50% in size; also: potency is read from the fitted curve at half-maximal effect
Outline: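 Luciferase luminescence (ONE-Glo, 30 min at room temperature) was read after 22 hr at 37C exposure to compounds plus 17beta-estradiol at 0.1 nM final. Cells were VM7Luc4E2 with endogenous ER-alpha and an ERE-driven luciferase, pre-cultured 5 days in hormone-depleted medium.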

[15] = qHTS assay to identify small molecule HDAC inhibitors (AID 1259364); also: top concentration of the series differs between compounds; nearly all actives have a fitted effect of over 45% in size
Outline: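 Luminescence read after 30 min room-temperature HDAC-Glo incubation measures cellular class I/II HDAC activity. Compounds were applied for 2 hr at 37 C to HCT-116 wild-type cells seeded the day before.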

[16] = qHTS assay to identify small molecule HDAC inhibitors - cell viability counter screen (AID 1259365)
Outline: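 Viability readout: CellTiter-Glo luminescence. Wild-type HCT-116 cells, 2hr compound treatment following overnight attachment at 37 C.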

[17] = qHTS assay to identify small molecule agonists of the sonic hedgehog signaling (Shh) pathway - cell viability counter screen (AID 1259366); also: nearly all actives have a fitted effect of over 50% in size
Outline: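 Viability measured fluorometrically (CellTiter-Fluor, 1hr, 37C) in 3T3 Gli1-Luc reporter cells after 23hr compound exposure within a 24hr incubation at 37C/5% CO2.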

[18] = qHTS assay to identify small molecule antagonists of the sonic hedgehog signaling (Shh) pathway - cell viability counter screen (AID 1259367); also: nearly all actives have a fitted effect of over 55% in size
Outline: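 Fluorescence read-out (CellTiter-Fluor, 1 hr at 37C) taken after 23 hr compound treatment of 3T3 Gli1-Luc cells stimulated with conditioned medium. Cells were seeded at 2,000 per well and pre-incubated 4 hr.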

[19] = qHTS assay to identify small molecule agonists of the sonic hedgehog signaling (Shh) pathway (AID 1259368; calls by dose curve;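 also: NIH/3T3-derived 3T3Gli1-Luc cells carrying a stable Gli1-driven firefly luciferase reporter; series mostly up to about 92 µM; nearly all actives have a fitted effect of over 15% in size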)
Outline: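 Luminescence was read after 30 min at room temperature with luciferase reagent. Before that, 3T3Gli1-Luc cells (NIH/3T3 clone, stable Gli1-Luc reporter; 2,000/well) were exposed to compounds for 24 hr at 37C, 5% CO2, compounds being added 4 hr post-plating.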

[20] = qHTS assay to identify small molecule phospholipidosis (PLD) inducers (AID 1259344; active = well fitted curve in the direction sought with a large enough effect; an effect the other way counts as inactive or inconclusive)
Outline: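 Read-out is LipidTOX Red fluorescence (ex 595/em 615) imaged in HepG2 cells after 24 h compound exposure at 37 C, with Hoechst nuclear counterstain (ex 352/em 461) allowing per-cell normalisation.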

Measured: Potency

Androgen receptor (Homo sapiens), sequence (P10275 whole entry, looked up): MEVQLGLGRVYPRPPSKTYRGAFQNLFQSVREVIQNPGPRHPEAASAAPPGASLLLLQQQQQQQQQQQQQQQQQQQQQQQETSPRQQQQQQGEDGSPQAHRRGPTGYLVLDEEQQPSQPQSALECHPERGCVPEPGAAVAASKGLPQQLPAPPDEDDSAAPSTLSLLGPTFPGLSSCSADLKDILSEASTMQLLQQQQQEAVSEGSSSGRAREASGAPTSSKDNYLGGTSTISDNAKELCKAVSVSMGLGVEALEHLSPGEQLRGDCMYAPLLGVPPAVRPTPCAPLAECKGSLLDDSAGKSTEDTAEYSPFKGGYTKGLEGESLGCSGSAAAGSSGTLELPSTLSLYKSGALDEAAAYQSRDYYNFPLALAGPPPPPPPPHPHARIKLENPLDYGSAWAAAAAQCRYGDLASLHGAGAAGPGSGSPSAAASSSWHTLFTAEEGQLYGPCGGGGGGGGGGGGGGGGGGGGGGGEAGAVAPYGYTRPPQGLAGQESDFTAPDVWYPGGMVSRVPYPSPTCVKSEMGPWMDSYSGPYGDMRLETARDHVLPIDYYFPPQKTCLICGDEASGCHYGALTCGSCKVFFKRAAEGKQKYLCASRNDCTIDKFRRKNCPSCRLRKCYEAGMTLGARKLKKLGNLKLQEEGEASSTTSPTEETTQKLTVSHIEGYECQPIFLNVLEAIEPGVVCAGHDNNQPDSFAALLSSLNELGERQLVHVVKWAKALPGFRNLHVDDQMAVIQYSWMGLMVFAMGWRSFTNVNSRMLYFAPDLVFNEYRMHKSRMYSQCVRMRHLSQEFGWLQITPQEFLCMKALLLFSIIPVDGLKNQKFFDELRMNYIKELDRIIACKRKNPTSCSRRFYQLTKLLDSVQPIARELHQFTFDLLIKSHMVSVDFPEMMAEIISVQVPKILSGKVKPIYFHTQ
Estrogen receptor (Homo sapiens), sequence (P03372 whole entry, looked up): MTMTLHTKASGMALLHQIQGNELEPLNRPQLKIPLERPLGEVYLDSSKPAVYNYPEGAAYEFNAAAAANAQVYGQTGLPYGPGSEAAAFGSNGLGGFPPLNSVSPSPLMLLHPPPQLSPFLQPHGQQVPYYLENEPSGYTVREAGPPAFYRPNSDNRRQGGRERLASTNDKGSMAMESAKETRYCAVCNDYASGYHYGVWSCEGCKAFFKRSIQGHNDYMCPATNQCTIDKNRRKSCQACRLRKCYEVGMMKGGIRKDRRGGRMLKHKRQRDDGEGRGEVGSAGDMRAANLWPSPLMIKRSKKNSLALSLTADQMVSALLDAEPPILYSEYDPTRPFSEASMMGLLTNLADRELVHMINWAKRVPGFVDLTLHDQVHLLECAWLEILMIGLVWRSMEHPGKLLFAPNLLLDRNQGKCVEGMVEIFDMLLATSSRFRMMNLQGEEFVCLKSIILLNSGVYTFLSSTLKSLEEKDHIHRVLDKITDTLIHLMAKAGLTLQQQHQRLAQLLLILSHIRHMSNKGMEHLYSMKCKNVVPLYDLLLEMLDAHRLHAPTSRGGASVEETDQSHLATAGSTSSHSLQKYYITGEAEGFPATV

CCCC/C=C/C=C\C=O
inactive: [1] | [2] | [3] | [4] | [5] | [6] | [7] | [8] | [9] | [10] | [11] | [12] | [13] | [14] | [15] | [16] | [17] | [18] | [19]

CC(C)(C)c1n[nH]c(=S)n(N)c1=O
inactive: [1] | [2] | [3] | [4] | [5] | [6] | [7] | [8] | [9] | [10] | [11] | [12] | [14] | [15] | [16] | [17] | [18] | [19]

O=C(O)C(=O)Cc1ccccc1
inactive: [1] | [2] | [3] | [4] | [5] | [6] | [7] | [8] | [9] | [10] | [11] | [12] | [13] | [14] | [15] | [17] | [18] | [19]

CC(C)=O
inactive: [1] | [2] | [3] | [4] | [5] | [6] | [7] | [8] | [9] | [10] | [11] | [12] | [13] | [14] | [20] | [15] | [16] | [17] | [18] | [19]

CC1=CCC(C(C)C)=CC1
inactive: [1] | [2] | [3] | [4] | [5] | [6] | [7] | [8] | [9] | [10] | [11] | [12] | [14] | [15] | [16] | [17] | [18] | [19]

O=C(Nc1ccc(Cl)c(Cl)c1)C1CC1
inactive: [1] | [2] | [3] | [4] | [5] | [8] | [9] | [10] | [11] | [12] | [20] | [15] | [17] | [18] | [19]
active: [6] 9.52 µM | [7] 19 µM | [13] 5.96 µM | [14] 26.6 µM

CC(=O)Nc1ccc(S(=O)(=O)Cl)cc1
inactive: [1] | [2] | [3] | [4] | [5] | [6] | [7] | [8] | [9] | [10] | [11] | [12] | [15] | [16] | [17] | [18] | [19]
